Values without a mark were called inactive. Activity calls are given as the source filed them. No rule for the calls is given here.
Test: C difficile toxins, biochemical counterscreen, UDPG substrate absence, confirmatory dose response (AID 720650)
Conditions: series mostly up to 19.5 µM; activity change, negative = inhibition: at the top concentration

| Structure (SMILES) | activity change, negative = inhibition [%] | AC50 |
| --- | --- | --- |
| O=C(O)c1ccc(/C=N/NC(=S)NCCN2CCOCC2)cc1 | -2.89 |  |
| Cc1ccc(C(=O)NC(=S)NNC(=O)CC#N)cc1 |  | 5.73 µM (active) |
| COc1cc2[nH]c(=S)nc(NCCC(C)C)c2cc1OC | -22.8 |  |
| Nc1ncnc2[nH]c(=S)[nH]c12 |  | > 39 µM |
| CCC(=O)N1CC[C@@H]2[C@H]1c1cc(-c3ccccc3)ccc1N(C)[C@H]2CO |  | 4.44 µM (active) |
| COc1ccc(NS(=O)CCCc2ccccc2)cc1 (centres undefined) | -1.77 |  |
| COc1ccccc1-c1cn[nH]c1-c1ccc(O)cc1O |  | > 39 µM |
| CCNC(=O)C[C@H]1CC[C@@H]2[C@H](COc3ccc(NC(=O)c4ccc5c(c4)OCO5)cc3C(=O)N2C)O1 |  | > 42 µM |
| COc1cc(/C=N/NC(=O)c2c(C)nc3ccc(Cl)cn23)cc(OC)c1OC | -0.562 |  |
| CCOc1ccccc1NC(=O)CCNS(=O)(=O)c1cccc2nonc12 | -10.8 |  |
| COc1cc(/C=C/c2sc3ccccc3[n+]2CCCS(=O)(=O)[O-])ccc1O | -2.25 |  |
| Oc1ccccc1-c1cnc2cccnn12 |  | > 39 µM |
| CCc1ccc(NC(=O)C2=CC(c3ccc(OC)cc3)=NS(=O)(=O)N2C)cc1 | -6.94 |  |
| Cc1ccc(NNC(=O)C2CCC2)cc1C |  | 0.386 µM (active) |
| Cc1cccc(/C=C/c2onc(C)c2S(=O)(=O)N2CCC(C(=O)N3CCCCC3)CC2)c1 | -16.6 |  |
| CC(=O)N1CC[C@@H]2[C@@H](CO)N(C)c3ccc(-c4ccccc4)cc3[C@@H]21 |  | 7.4 µM (active) |
| Cc1ccccc1S(=O)(=O)N1CCCc2nc(C)c(C)cc21 |  | > 39 µM |
| COCC(=O)N1CC[C@@H]2[C@H]1c1cc(-c3ccccc3)ccc1N(C)[C@H]2CO |  | 6.54 µM (active) |
| COc1cc(/C=N/NC(=O)Cn2nnc3ccccc32)ccc1O | 2.37 |  |
| Nc1ccc(OCCCc2c(N)nc(N)nc2N)cc1 |  | 20.1 µM (active) |

| Structure (SMILES) | activity change, negative = inhibition [%] | AC50 |
| --- | --- | --- |
| COC(=O)C(C(=O)OC)C(CC(=O)c1ccc(Br)cc1)c1ccccc1 (centres undefined) | -10.2 |  |
| CCOC(=O)c1cccc(NC(=O)CCNS(=O)(=O)c2cccc3nonc23)c1 | 4.43 |  |
| Cc1ccnc(N2C(=O)c3ccccc3C2=O)c1 | 6.58 |  |
| Cc1[nH]nc(-c2ccc(O)cc2O)c1Oc1ccccc1 |  | 14.6 µM (active) |
| COc1ccccc1C1=NNC(=NCc2ccccc2)SC1 |  | > 39 µM |
| O=C(C[C@@H]1CC[C@H]2[C@@H](COC[C@@H](O)CN2Cc2ccc(Oc3ccccc3)cc2)O1)Nc1nccs1 | 8.53 |  |
| COc1ccc(C2=NS(=O)(=O)N(C)C(C(=O)NCc3ccc(F)cc3)=C2)cc1OC | -12.4 |  |
| CN1CCN(CC(=O)Nc2cc(N(C)C)nc3ccccc23)CC1 | 8.85 |  |
| CN1CCN(C(CNC(=O)c2ccc(Br)o2)c2ccc(F)cc2)CC1 (centres undefined) | -7.41 |  |
| CCN(C(=O)COC(=O)c1cccnc1SC)C1CCCCC1 | 2.92 |  |
| O=C(Nc1ccccc1F)N1C[C@@H]2N[C@H](C1)C2c1ccc(-c2cccc(F)c2)cc1 (some centres undefined) | 11.1 |  |
| c1ccc2[nH]c(-c3ccc4c(c3)OCO4)nc2c1 | -21.3 |  |
| CCCCNS(=O)(=O)c1ccc(OCC(=O)OC)cc1 | 0.773 |  |
| CC1(C)CC(=O)C(C=Nc2ccc(N)cc2)=C(O)C1 | -6.16 |  |
| Cc1cc(C)c(S(=O)(=O)N2CCCCC2C(=O)O)c(C)c1 (centres undefined) | -14 |  |
| CCN1CCN(C(=O)C2=CC(c3ccc(OC)cc3)=NS(=O)(=O)N2C)CC1 | -16.2 |  |
| O=C(O)c1ccc(-n2nnc3ccccc32)c([N+](=O)[O-])c1 | 11.4 |  |
| CNC(=O)C[C@H]1CC[C@@H]2[C@H](COc3ccc(NC(=O)c4ccc(OC)cc4)cc3C(=O)N2C)O1 |  | > 39 µM |
| CCNC(=O)[C@H]1[C@H](CO)[C@H]2Cn3c(ccc(-c4ccccc4)c3=O)[C@H]2N1CC | 1.74 |  |

Reference: PubChem BioAssay AID720650 (Broad Institute, 2013)
